# About 83,000 compounds went through this panel and 20% of them were active in at least one assay; those are over-represented in the sample as a whole.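 Testing used 96-well plates and a 48-hour single-concentration exposure. Example: -40 means 40% of the starting cells died.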 Unmarked numbers belong to inactive results. Activity calls are given as the source filed them. The calls were made as follows: active = growth percent below 10; inactive = the rest.
# How the values were obtained:
# Assay in all cases: NCI-60 one-dose screen, 48 h (100 = growth as untreated, 0 = no growth, -100 = all killed)
# Details in all cases: 10 µM unless noted
# DU-145 prostate = system: DU-145 prostate
# K-562 leukemia = system: K-562 leukemia
# MALME-3M melanoma = system: MALME-3M melanoma
# MDA-MB-231 breast = system: MDA-MB-231 breast
# RXF 393 renal = system: RXF 393 renal
# SF-268 CNS = system: SF-268 CNS
# SF-539 CNS = system: SF-539 CNS
# UACC-257 melanoma = system: UACC-257 melanoma
# M14 melanoma = system: M14 melanoma
# HCT-15 colon = system: HCT-15 colon
# HT29 colon = system: HT29 colon
# SNB-75 CNS = system: SNB-75 CNS
# SNB-19 CNS = system: SNB-19 CNS
# U251 CNS = system: U251 CNS
# PC-3 prostate = system: PC-3 prostate
# SK-MEL-5 melanoma = system: SK-MEL-5 melanoma
# UACC-62 melanoma = system: UACC-62 melanoma
# LOX IMVI melanoma = system: LOX IMVI melanoma
# SK-MEL-28 melanoma = system: SK-MEL-28 melanoma
SMILES,growth (DU-145 prostate),growth (K-562 leukemia),growth (MALME-3M melanoma),growth (MDA-MB-231 breast),growth (RXF 393 renal),growth (SF-268 CNS),growth (SF-539 CNS),growth (UACC-257 melanoma),growth (M14 melanoma),growth (HCT-15 colon),growth (HT29 colon),growth (SNB-75 CNS),growth (SNB-19 CNS),growth (U251 CNS),growth (PC-3 prostate),growth (SK-MEL-5 melanoma),growth (UACC-62 melanoma),growth (LOX IMVI melanoma),growth (SK-MEL-28 melanoma)
CC(C)COC(=O)NC(C)(C)C,115%,92.8%,107%,119%,113%,109%,101%,102%,104%,98%,93%,86.7%,111%,107%,102%,109%,107%,103%,113%
CC(=O)[C@H]1CC[C@H]2[C@@H]3CC[C@H]4CC=CC[C@]4(C)[C@H]3CC[C@]12C,111%,84.9%,84%,99.4%,98.2%,102%,91.6%,75.6%,90.3%,89.8%,79.4%,74.1%,98.1%,102%,58%,98.8%,79.9%,95.4%,89.1%
CCn1c(CN2CCN(Cc3ccccc3)CC2)nc2cc(NC(=O)c3cccs3)ccc21,-57.7% (active),-27.5% (active),-72.8% (active),-90.6% (active),-92.4% (active),-88.3% (active),-69.8% (active),-80.1% (active),-64.6% (active),3.47% (active),-55.6% (active),-96.6% (active),-41.7% (active),-91.4% (active),-51.5% (active),-98.9% (active),-92.8% (active),-89.7% (active),-91.2% (active)
CCc1oc2ccccc2c1C(=O)c1cc(I)c(O)c(I)c1,77.8%,25%,53%,54.7%,45.3%,53.1%,44%,70.7%,16.2%,33.2%,98.5%,31.9%,54.2%,29.1%,74.9%,32.2%,45.6%,51.4%,62.4%
Cc1ccc(-c2cnc3sc4ccc(Cl)cc4n23)cc1,101%,110%,110%,85%,104%,98.5%,94.4%,112%,100%,100%,99.8%,93.9%,96.4%,105%,82.6%,95.6%,87.9%,94.2%,109%
CC(=O)O[C@H]1[C@H](CC#CC#CC[C@@H]2C[C@]3(C)[C@H]4CC=C5[C@H]6[C@@H](C)[C@H](C)CC[C@]6(C(=O)NCCN(CCN)CCN)CC[C@@]5(C)[C@]4(C)CC[C@H]3C(C)(C)[C@H]2OC(C)=O)C[C@]2(C)[C@H]3CC=C4[C@H]5[C@@H](C)[C@H](C)CC[C@]5(C(=O)NCCN(CCN)CCN)CC[C@@]4(C)[C@]3(C)CC[C@H]2C1(C)C,86%,18.3%,67.8%,59.6%,57.9%,87.1%,84.2%,96%,63.1%,26.8%,58.1%,68.1%,31.9%,36.2%,51.7%,92.2%,40.9%,50.9%,85%
CCOCC(O)(c1ccc(Cl)cc1)c1ccc(Cl)cc1,96.1%,88.1%,103%,100%,117%,97.4%,104%,94.1%,114%,88.6%,81.4%,103%,106%,95.9%,88.8%,96.1%,87%,94.8%,108%
CC(=O)c1nn(-c2ccccc2)/c(=N\N=C\c2coc3ccc(F)cc3c2=O)s1,111%,94.5%,102%,88.3%,116%,87.8%,94.4%,116%,93.5%,101%,108%,73.4%,94.4%,100%,92.6%,98.3%,97.4%,95.2%,111%
Cc1ccc(N=CNN=C(N)N)cc1,113%,87.8%,114%,118%,110%,105%,94.8%,97.4%,103%,100%,105%,96.8%,105%,97.2%,107%,105%,89.8%,113%,106%
C#CC[C@@H]1C[C@]2(C)[C@H]3CC=C4[C@H]5CC(C)(C)CC[C@]5(C(=O)NCCCCN)CC[C@@]4(C)[C@]3(C)CC[C@H]2C(C)(C)[C@H]1OC(C)=O,-47.9% (active),-30% (active),85%,-58.6% (active),-43.3% (active),89.4%,86.9%,111%,2.23% (active),8.51% (active),5.83% (active),-79.9% (active),6.48% (active),-77.9% (active),27%,93.9%,106%,-70.2% (active),102%
Cc1ccc(Nc2nc(NCCO)c3ccccc3n2)cc1C,-14.6% (active),11.1%,43.8%,12.6%,42.5%,20.1%,7% (active),62%,24.4%,15.6%,12.9%,39.6%,57%,15.1%,35.7%,-18.6% (active),35.7%,8.62% (active),52.5%
CCCc1cc2c(cc1CN(Cc1cc3c(cc1CCC)OCO3)C(=N)OCC)OCO2,97.6%,63.4%,82.8%,77.8%,106%,79.2%,112%,83.9%,85.9%,94.8%,52.4%,95.6%,94%,67.3%,59.3%,88.8%,77.2%,83.6%,102%
C#CC[C@@H]1C[C@]2(C)[C@H]3CC[C@@H]4[C@H]5C(C(=C)C)CC[C@]5(C(=O)NCCCCN)CC[C@@]4(C)[C@]3(C)CC[C@H]2C(C)(C)[C@H]1OC(C)=O (some centres undefined),-77.8% (active),-9.82% (active),46.6%,-81.2% (active),-89.2% (active),91.6%,-82.9% (active),85.9%,-58.5% (active),-66.1% (active),-61.3% (active),-97.3% (active),-56.7% (active),-86.6% (active),6.29% (active),89.9%,-36.1% (active),-83.4% (active),67.9%
O=C(c1ccccc1)N(CCCCl)C(=O)N(CCCCl)C(=O)c1ccccc1,102%,91.1%,91.8%,85.7%,111%,100%,97.2%,100%,96.4%,94.6%,82.1%,104%,97.4%,88.5%,72.1%,89.6%,65.2%,90%,133%
Fc1cnccc1-c1nc2ccc3[nH]ncc3c2c2c1CCCC2,24.1%,30.9%,44.2%,51.2%,-23.9% (active),31.9%,5.76% (active),63%,26%,12.4%,25.4%,-25.5% (active),44.2%,29.6%,27.1%,29%,17.3%,22.8%,24.3%
N=c1n(Cc2ccccc2)c(N)cc(=O)n1Cc1ccccc1,-19.6% (active),21%,23.3%,83%,-15.5% (active),2.59% (active),12.5%,43.8%,84.6%,45.8%,26.8%,36.6%,52.8%,25.4%,37.5%,2.83% (active),33.8%,14.2%,60.8%
